HIF act – HIF pathway transcriptional activation. U2OS HRE-luciferase reporter, luminescence; normalized: DMSO 0%, desferrioxamine 100%. activation, % at 7.5 µM (by protocol). hit rate 0.32% among 300,000. AID 1910;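 active means mean activation of at least 10% of the iron chelator positive control signal, with at least half of replicates also reaching 10%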
CHT inh – human CHT choline transport inhibition | Q9GZV3 | CHT-expressing cells, membrane potential dye, choline response; stronger effect = lower value | B-score at 10 µM | hit rate 0.86% among 310,000 | AID 488975;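 active means B-score over 3 SD under the library average, and starting fluorescence ratio not unusually high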;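 further: choline stimulus applied at its EC90 after an EC20 pre-addition; B-score computed on integrated fluorescence ratio after choline addition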
Target sequence (Q9GZV3 whole entry, looked up): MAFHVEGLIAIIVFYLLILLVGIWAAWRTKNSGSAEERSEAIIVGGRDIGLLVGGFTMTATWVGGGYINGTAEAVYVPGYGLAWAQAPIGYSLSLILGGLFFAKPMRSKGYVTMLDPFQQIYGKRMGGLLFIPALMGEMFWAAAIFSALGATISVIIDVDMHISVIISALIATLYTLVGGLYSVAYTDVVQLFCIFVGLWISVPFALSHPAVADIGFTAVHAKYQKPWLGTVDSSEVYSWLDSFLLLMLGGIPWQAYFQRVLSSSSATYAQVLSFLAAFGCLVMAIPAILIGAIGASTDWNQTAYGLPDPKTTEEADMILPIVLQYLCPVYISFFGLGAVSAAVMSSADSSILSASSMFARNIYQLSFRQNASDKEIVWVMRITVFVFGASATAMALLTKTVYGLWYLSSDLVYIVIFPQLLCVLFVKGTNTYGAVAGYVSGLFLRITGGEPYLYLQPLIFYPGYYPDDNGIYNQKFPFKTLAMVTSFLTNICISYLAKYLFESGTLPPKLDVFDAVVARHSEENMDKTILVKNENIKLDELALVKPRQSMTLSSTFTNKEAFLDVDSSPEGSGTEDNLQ
CHT allo act – human CHT allosteric activation; hit rate 0.49% among 310,000; Q9GZV3; CHT-expressing cells, membrane potential dye, choline EC20; stronger effect = higher value; LV-AA mutant CHT in HEK293 cells; B-score at 10 µM;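 active means initial fluorescence not abnormally high and integrated response B-score, plate-corrected, over 3 SD above library mean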
VLA-4 inh – inhibition in a human VLA-4 binding assay; VLA-4 expressing cells, ligand binding flow cytometry; P13612; hit rate 0.2% among 330,000; AID 2557; inhibition, % (about 7 µM as worked out from the volumes in the protocol); in the data active means inhibition above about 50%
AI-2 QS mod – modulators of Vibrio harveyi AI-2 quorum sensing system. Vibrio harveyi JMH597 AI-2 luminescence/OD600 ratio, 9 h; stronger effect = lower value; strain lacks LuxN and CqsS sensors; 0 = neutral-control median. activity change, % at 7.5 µM. hit rate 0.4% among 300,000; in the data active means activity change below about -75%, passing the limit was not always enough;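 further: luminescence divided by OD600 gain over 9 h not by final OD600 alone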
Platelet DG rel – modulates dense granule release in human platelets | human platelet-rich plasma, SFLLRN dense granule ATP release, luminescence | inhibition, %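 (compounds screened at 7.5 µM in platelet-rich plasma)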 | hit rate 0.22% among 300,000 | AID 1663;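 active means mean replicate score, as percent of positive control, at or above 50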
CHT inh conf – human CHT inhibition, confirmatory screen; CHT activity remaining % of control (stronger effect = lower value), % at 10 µM; hit rate 70% among 2,400; CHT-expressing cells, choline membrane potential dye; LV-to-AA substituted CHT, HEK293 cells; shares compounds with CHT inh;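 active means choline transporter activity left, mean of duplicates at 10 µM, below buffer-only control mean minus 3 SD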;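 further: depolarization triggered by choline at its EC90 following an EC20 pre-addition; 0% = hemicholinium-3 full block and 100% = buffer-only control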
HEK293 CHT ctr – counter-screen for CHT inhibitors: effect in parental HEK293 cells | membrane potential dye, choline response; active = decrease or increase beyond buffer ±3SD | AID 493222 | hit rate 4% among 2,400 | shares compounds with CHT inh | membrane potential ratio readout (active if shifted either direction beyond buffer ±3SD; no single direction) at 10 µM;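 further: parental cells lack the transporter so any hit is non-specific; ratio is peak minus trough fluorescence over baseline after EC90 choline challenge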
Starred values were filed as active, the others as inactive; i = inactive; nt = not tested or not shown. The list is not random: actives were taken first. Their share in the collection is about 2.2%.

SMILES	HIF act	CHT inh	CHT allo act	VLA-4 inh	AI-2 QS mod	Platelet DG rel	CHT inh conf	HEK293 CHT ctr
CC(=O)NC1(C(F)(F)F)NC(=O)N(c2ccc(F)cc2)C1=O (stereo not drawn)	0	i	i	2	18	-1	nt	nt
Cc1ccc(NC(=S)N(Cc2ccc(Br)cc2)Cc2ccc(C(=O)O)cc2)cc1C	1	i	i	3	39	-3	nt	nt
Cc1cccc(C)c1NC(=O)CN(C1CCCCC1)S(C)(=O)=O	-4	i	i	11	17	8	nt	nt
CN1C(=O)C(O)(C2COC(C)(C)CC2=O)c2ccccc21 (stereo not drawn)	0	i	i	-9	11	3	nt	nt
S=C(NC1CC2CCC1C2)N1CCN(c2cccc(Cl)c2)CC1 (stereo not drawn)	0	i	i	-4	39	-10	nt	nt
CNc1nc(SC)nc2ccsc12	0	-14*	i	1	17	-20	4.2%*	i
COc1cccc(NC(=O)COC(=O)Cc2ccc(Br)cc2)c1	0	i	i	5	-7	0	nt	nt
Cc1ccc(OCC(=O)O/N=C(\N)c2ccccn2)cc1	2	i	i	-22	-4	5	nt	nt
COc1ccc(N2C(=O)CC(N(Cc3ccco3)C(=O)CCC(=O)O)C2=O)cc1 (stereo not drawn)	-1	-6.4*	i	0	4	12	i	i
CCc1nc2ccc(C(=O)N(C)CC(=O)Nc3cccc(F)c3)cc2nc1CC	nt	nt	nt	-6	nt	nt	nt	nt
O=C(Cc1c(F)cccc1Cl)c1ccc(O)cc1O	0	i	i	-3	-21	-3	nt	nt
CC(NC(=O)CN(C)Cc1nc2ccccc2c(=O)[nH]1)c1ccccc1 (stereo not drawn)	0	i	i	0	14	-2	nt	nt
CC1CCN(CCc2nc3cc(NS(=O)(=O)c4ccccc4)ccc3n2C)CC1	2	-9.3*	i	-2	34	0	37%*	i
Cc1ccc(S(=O)(=O)NC(C)C(=O)Nc2ccc3c(c2)OCO3)cc1 (stereo not drawn)	0	-9*	i	-2	23	-17	i	i
C/C(=N/NC(=O)c1ccncc1)c1ccccc1	0	i	i	15	30	-8	nt	nt
O=C(NCCCn1ccnc1)c1cnn2c1NC(c1ccccc1)CC2C(F)(F)F (stereo not drawn)	0	-14*	i	10	21	7	9.0%*	i
COCCN1Cc2cccc(C(=O)NCc3ccccc3OC)c2C1=O	0	i	i	4	10	-8	nt	nt
Cc1ccccc1NC(=O)Cc1nnc(N)s1	0	i	i	0	14	7	nt	nt
Cc1c(NC(=O)c2ccc(Cl)s2)c(=O)n(-c2ccccc2)n1C	0	i	i	8	12	-25	nt	nt
O=[N+]([O-])c1ccc(O)c(/C=N/NC2=NS(=O)(=O)c3ccccc32)c1	0	-5.6*	i	25	29	6	60%*	i
O=C(Nc1ccc2ccccc2c1)c1cnccn1	0	i	i	-10	22	11	nt	nt
c1ccc(N2CCN(Cc3ccnc4ccccc34)CC2)cc1	0	-11*	i	-16	48	2	i	i
CN(Cc1ccccc1F)C(=O)CCCNC(=O)c1ccc(Cl)cc1	0	-5.8*	i	3	8	-5	55%*	i
CC1CCC(C(C)C)C(OC(=O)Cn2c(-c3ccc(Br)cc3)[n+](C)c3ccccc32)C1 (stereo not drawn)	0	i	i	2	37	4	nt	nt
Cc1cccn2c(CNCC3OCCc4ccccc43)c(C(=O)N3CCCCC3)nc12 (stereo not drawn)	0	-6.6*	i	6	9	-5	48%*	-13*
SMILES	HIF act	CHT inh	CHT allo act	VLA-4 inh	AI-2 QS mod	Platelet DG rel	CHT inh conf	HEK293 CHT ctr
CC(C)[C@H](CO)N(Cc1cccc(F)c1)c1nc(Nc2cccc(Cl)c2)c2ncn(C(C)C)c2n1	1	i	i	0	19	-1	nt	nt
CCOC(=O)c1c(C)[nH]c(C)c1S(=O)(=O)N1CCN(C(=O)c2ccco2)CC1	nt	i	i	6	33	0	nt	nt
Cc1cc(C(=O)CSc2n[nH]c(N)n2)c(C)n1-c1cc(F)ccc1F	1	-7.1*	i	14	5	1	52%*	i
CC1=C(C(=O)OC(C)C)C(c2ccc(Br)s2)NC(=O)N1C (stereo not drawn)	0	-5.1*	i	8	6	5	58%*	i
NC(=O)CSc1nc2ccccc2c(=O)n1CCc1ccccc1	0	i	i	12	23	13	nt	nt
O=C(c1ccc2c(c1)N(Cc1ccccc1)C(=O)CS2)N1CCOCC1	-1	i	i	14	3	-7	nt	nt
CCc1nc2ccc(C(=O)NCCCN3CCN(c4ccc(F)cc4)CC3)cc2nc1CC	0	i	i	8	43	2	nt	nt
CCC(Cc1ccccc1)NS(=O)(=O)c1ccc2c(c1)NC(=O)CO2 (stereo not drawn)	0	i	i	-11	-1	10	nt	nt
CCCn1c2ccccc2c2cnn(CC(=O)NCCN(C)C)c(=O)c21	1	-8*	i	3	15	2	19%*	i
Cc1ccc(N2CC(C(=O)Nc3ncc([N+](=O)[O-])s3)CC2=O)cc1 (stereo not drawn)	0	-5*	i	7	30	8	50%*	i
COc1cc(OC)cc(C(=O)NCc2nc(-c3ccccc3)no2)c1	0	i	i	-4	19	-3	nt	nt
NC(=O)N/N=C/c1ccc([N+](=O)[O-])o1	nt	i	i	21	nt	nt	nt	nt
CC1CCCC(NC(=O)CCNC(=O)c2ccc(Br)cc2)C1C (stereo not drawn)	1	-5.1*	i	4	21	-1	i	i
COc1cccc(OC)c1OCCCCCc1c(C)n[nH]c1C	0	-6.5*	i	9	28	3	45%*	i
O=C(CCCSc1ccc(Cl)cc1)Nc1cc(S(=O)(=O)N2CCOCC2)ccc1O	nt	nt	nt	-18	nt	nt	nt	nt
O=C(Cn1ncc2c3ccccc3n(Cc3ccccc3F)c2c1=O)NCCN1CCOCC1	32*	-9.9*	i	4	28	-8	28%*	i
CC1=C(C(=O)Nc2cccc(C(=O)NC3CCCCC3C)c2)SCCO1 (stereo not drawn)	0	i	i	4	18	19	46%*	i

High-throughput results: PubChem, several laboratories
